Assay results reported in the supplement of paper PMC6089552.
“And” between values parts separate entries of the source, which are not always exact repeats. Equal values may be shown once. Hit rate of the full screen: of about 3,200 compounds, about 300 (9.4%) showed activity. What follows is part of a selection rich in actives, with near analogues and random picks from the rest. Unmarked numbers belong to inactive results.

Test system: A673/TR/shEF
Test: cell viability (LOESS-normalised, relative to median of negative controls) (log2 ratio); higher = more viable cells (less compound effect), active = hit call of the paper (over 3 MAD below the median)
Conditions: treatment time: 72 h
Procedure, shortened: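 For three days, A673/TR/shEF Ewing sarcoma cells in 384-well plates (1,500 per well) were treated with library compounds at two or more concentrations or with DMSO controls, after doxycycline had been added or withheld 24 h beforehand to induce EWS-FLI1 shRNA knockdown. Viability was read by CellTiter-Glo luminescence on an Envision reader. The data were LOESS-corrected per plate, divided by the median of negative controls and log2-transformed.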

[1] = 0.25 µM, library screen: screen1, EWS-FLI1 expression: high (no doxycycline)
[2] = 0.25 µM, library screen: screen1, EWS-FLI1 expression: low (doxycycline-induced shRNA knockdown)
[3] = 2.5 µM, library screen: screen1, EWS-FLI1 expression: high (no doxycycline)
[4] = 2.5 µM, library screen: screen1, EWS-FLI1 expression: low (doxycycline-induced shRNA knockdown)

Compound	cell viability (log2) [1]	cell viability (log2) [2]	cell viability (log2) [3]	cell viability (log2) [4]	cell viability (log2) (0.25 µM, library screen: screen2, EWS-FLI1 expression: high (no doxycycline))	cell viability (log2) (0.25 µM, library screen: screen2, EWS-FLI1 expression: low (doxycycline-induced shRNA knockdown))	cell viability (log2) (2.5 µM, library screen: screen2, EWS-FLI1 expression: high (no doxycycline))	cell viability (log2) (2.5 µM, library screen: screen2, EWS-FLI1 expression: low (doxycycline-induced shRNA knockdown))
CC(=O)O[C@@H]1C[C@H]2C(C)(C)C(=O)[C@@H]3O[C@@H]3[C@]2(C)[C@H]2CC[C@@]3(C)[C@H](c4ccoc4)OC(=O)[C@H]4O[C@]43[C@@]21C	0.0357	0.0669	0.155	0.138				
CC(=O)O[C@@H]1CC[C@@]2(C)C(C[C@@H](OC(C)=O)[C@@]3(C)C4=CC(=O)O[C@@H](c5ccoc5)[C@]4(C)CCC23)C1(C)C (stereo partly drawn)	-0.00795	0.0487	0.121	0.0464				
CCCCC(CC)CN=C(N)NC(N)=NCCCCCCN=C(N)NC(N)=NCC(CC)CCCC (stereo not drawn)	0.103 and 0.0973	0.044 and 0.0691	0.127 and 0.022	0.0795 and 0.0454				
C=C(C)C1Cc2c(ccc(C(=O)O)c2O)O1 (stereo not drawn)	0.0493	-0.00474	0.106	0.105				
Cc1cc(Nc2ccc(O)cc2)n2c(nc3ccccc32)c1C#N	0.079	0.0759	0.0987	0.0687				
CC=C(C)C(=O)OC1[C@@H]2C=C3C4CC(=O)O[C@@H](c5ccoc5)[C@]4(C)CCC3[C@@](C)(C2=O)[C@@H](C(O)C(=O)OC)C1(C)C (stereo partly drawn)	0.075	-0.00745	0.149	0.0968				
CC1(O)/C=C\C=C(\CO)C2CC(C)(C)C2(O)CC1 (stereo not drawn)	0.0666	0.000836	0.128	0.00974				
COc1ccc2c(c1)O[C@H]1c3ccc(O)cc3OC[C@@H]21	0.225	0.129	0.184	0.206				
COc1ccc2c(c1)O[C@@H]1COc3cc(OC)c(OC)cc3[C@@H]1C2=O	-0.0338	0.0823	-0.0122	-0.0233				
CCOC(=O)c1oc2c(OC)c(O)cc(O)c2c(=O)c1-c1cc(OC)c(OC)c(OC)c1	0.036	0.0305	-0.00359	-0.108				
CC(C)=CCc1c(O)c(C(=O)CC(C)C)c2oc(=O)cc(-c3ccccc3)c2c1O	0.0516	0.00347	0.107	0.0124				
CCOc1cccc(C(=O)c2ccc(O)c(O)c2O)c1	0.0703	0.005	0.0783	0.0694				
COc1cccc(N2C(=O)C(=Cc3cccc(O)c3)SC2=S)c1	0.113	0.0758	0.133	0.182				
CC(C)=CCC/C(C)=C/CC/C(C)=C/CO	0.153	0.0866	0.208	0.106				
COc1cc2c(cc1OC)[C@@H]1C(=O)c3c(cc4c(c3O)C=CC(C)(C)O4)O[C@@H]1CO2	-0.0181	-0.000972	-0.392 (active)	-0.0174				
COc1ccc(CN2CCN(Cc3ccc([N+](=O)[O-])cc3)CC2)cc1OC	0.0472	0.118	0.097	0.0942				
COc1c2c(cc3ccoc13)C(=O)[C@H]1c3cc4c(cc3OC[C@H]1O2)OCO4	0.0834	0.0158	0.0793	-0.0539				
CC(C)(O)[C@H]1CC[C@]2(C)[C@H]3CC[C@@H]4[C@@]5(C)CCCC(C)(C)[C@@H]5[C@@H](O)C[C@@]4(C)[C@]3(C)CC[C@@H]12	0.0136	0.0775	0.0306	0.112				
COC(=O)C1=C(C)N=C2SCCC(=O)N2C1c1ccc(OC)cc1 (stereo not drawn)	0.0178	0.0759	0.0162	0.0699				
CN1CCN(c2nc3ccccn3c(=O)c2/C=C2\SC(=S)N(CC3CCCO3)C2=O)CC1 (stereo not drawn)	0.134	0.0801	0.0647	0.048				
Cc1cc(O)c(C)c2c1C(=O)Oc1c(C)c(O)c(C(=O)O)c(C)c1O2	0.09	0.103	0.0454	0.145				
CC(C)CCCC(C)C1CCC2C3CC=C4CC(=O)CCC4(C)C3CCC12C (stereo not drawn)	0.0196	0.0967	0.0967	0.133				
Cc1c(O)c(C(=O)CC(C)C)c2oc3c(C(=O)CC(C)C)c(O)c(C)c(O)c3c2c1O	0.0407	0.0843	0.0935	0.0892				
COCCOC(=O)C1=C(C)NC2=C(C(=O)CCC2)C1c1ccc(C)s1 (stereo not drawn)	-0.0698	0.0631	0.0308	0.207				
NC(=O)NC(=O)Cc1ccccc1	0.103	0.215	0.184	0.139				
NNCCc1ccccc1	0.0542	0.11	0.2	0.188	0.136	-0.0727	-0.435 (active)	-0.392 (active)
